# Measured values: PubChem BioAssay (EPA / NIEHS)
# “And” between values parts separate entries of the source, which are not always exact repeats. Identical values can stand only once. Some compounds were tested as several samples or in several runs, with calls that do not always agree. The source made the active and inactive calls. Rule for the calls: active = hit-call score of the fitted dose curve at least 0.9, where 1 is the maximum; inactive = score below 0.9.
# How the values were obtained:
# Conditions in all cases: mRNA level, 48 h; actives raise or lower the signal
# [1] = read-out: Alkaline Phosphatase, Placental (ALPP) gene, ALPP (gene 250); test: LTEA_HepaRG_ALPP: Life Technologies and Expression Analysis (LTEA) Assay for Alkaline Phosphatase, Placental (ALPP) gene using HepaRG (AID 2283468);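 for AC50: differentiated human HepaRG liver cells in serum-free induction medium; ALPP transcript by TaqMan qRT-PCR normalized to ACTB GAPDH and POLR2A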
# Summary of the method: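 HepaRG, 48 h plating then 48 h dosing, serum-free induction medium, 0.5% DMSO. 8 conc, half-log, max 100 uM, duplicates. Endpoint: ALPP transcript by qRT-PCR, housekeeping-normalized; gain or loss fitted vs DMSO.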
# [2] = read-out: Bcl-2 (BAD) gene, BAD (gene 572); test: LTEA_HepaRG_BAD: Life Technologies and Expression Analysis (LTEA) Assay for Bcl-2 (BAD) gene using HepaRG (AID 2283469)
# Summary of the method: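 Read-out: qRT-PCR of BAD mRNA, normalized to three housekeeping genes. Human HepaRG cultures got 48 h chemical exposure in 0.5% DMSO, duplicate eight-point half-log series topping at 100 uM. Gain or loss of signal fitted versus DMSO vehicle.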
# [3] = read-out: Bcl-2 (BAX) gene, BAX (gene 581); test: LTEA_HepaRG_BAX: Life Technologies and Expression Analysis (LTEA) Assay for Bcl-2 (BAX) gene using HepaRG (AID 2283470)
# Summary of the method: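 qRT-PCR read-out of BAX mRNA, normalized to three housekeeping genes, after 48 h chemical exposure of human HepaRG cells in serum-free induction medium; eight-point half-log series, top 100 uM, 0.5% DMSO vehicle; bidirectional fit versus DMSO.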
# [4] = read-out: adenosine kinase (ADK) gene, ADK (gene 132); test: LTEA_HepaRG_ADK: Life Technologies and Expression Analysis (LTEA) Assay for adenosine kinase (ADK) gene using HepaRG (AID 2283471)
# Summary of the method: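 Read-out is ADK transcript level measured by qRT-PCR and normalised to three housekeeping genes. Cells are human HepaRG, dosed for 48 h at up to 100 uM in 0.5% DMSO. Gain or loss of signal is fitted against DMSO controls.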
# [5] = read-out: Alpha-fetoprotein (AFP) gene, AFP (gene 174); test: LTEA_HepaRG_AFP: Life Technologies and Expression Analysis (LTEA) Assay for Alpha-fetoprotein (AFP) gene using HepaRG (AID 2283472);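 for AC50: AFP transcript by TaqMan qRT-PCR normalized to ACTB GAPDH and POLR2A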
# Summary of the method: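 qRT-PCR (Fluidigm TaqMan) readout of AFP transcript, normalized to three housekeeping genes, fitted bidirectionally against 0.5% DMSO baseline. HepaRG cells received chemicals for 48 h in serum-free induction medium, top concentration 100 uM, half-log steps.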
# [6] = read-out: Apolipoprotein A-V (APOA5) gene, APOA5 (gene 116519); test: LTEA_HepaRG_APOA5: Life Technologies and Expression Analysis (LTEA) Assay for Apolipoprotein A-V (APOA5) gene using HepaRG (AID 2283474)
# Summary of the method: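 Readout is APOA5 transcript level by qRT-PCR on Fluidigm dynamic arrays, normalized to three housekeeping genes. HepaRG cultures received chemicals for 48 h at up to 100 uM (half-log steps, 0.5% DMSO), with gain or loss scored relative to DMSO.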
# [7] = read-out: Apoptosis regulator Bcl-2 (Homo sapiens) (UniProt P10415); test: LTEA_HepaRG_BCL2: Life Technologies and Expression Analysis (LTEA) Assay for Bcl-2 gene using HepaRG (AID 2283475);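 note: BCL2 transcript by TaqMan qRT-PCR normalised to ACTB GAPDH and POLR2A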
# Summary of the method: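 qRT-PCR read-out (Fluidigm TaqMan) of BCL2 transcript, normalised to three housekeeping genes, after 48 h chemical exposure of HepaRG cells; 8-point half-log series, top 100 uM, 0.5% DMSO vehicle. Gain or loss of signal fitted relative to DMSO baseline.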
# [8] = read-out: Bcl-2 (BID) gene, BID (gene 637); test: LTEA_HepaRG_BID: Life Technologies and Expression Analysis (LTEA) Assay for Bcl-2 (BID) gene using HepaRG (AID 2283476)
# Summary of the method: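 HepaRG, 48 h exposure, 8-pt half-log series, top 100 uM, 0.5% DMSO vehicle, duplicates. Readout: BID mRNA by TaqMan qRT-PCR; housekeeping-normalized; bidirectional curve fit vs DMSO baseline.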
# Caspase-3 (Homo sapiens) = Caspase-3 (Homo sapiens) (UniProt P42574); test: LTEA_HepaRG_CASP3: Life Technologies and Expression Analysis (LTEA) Assay for cysteine-aspartic acid protease (CASP3) using HepaRG (AID 2283477)
# Sequence of Caspase-3 (Homo sapiens) (P42574 whole entry, looked up): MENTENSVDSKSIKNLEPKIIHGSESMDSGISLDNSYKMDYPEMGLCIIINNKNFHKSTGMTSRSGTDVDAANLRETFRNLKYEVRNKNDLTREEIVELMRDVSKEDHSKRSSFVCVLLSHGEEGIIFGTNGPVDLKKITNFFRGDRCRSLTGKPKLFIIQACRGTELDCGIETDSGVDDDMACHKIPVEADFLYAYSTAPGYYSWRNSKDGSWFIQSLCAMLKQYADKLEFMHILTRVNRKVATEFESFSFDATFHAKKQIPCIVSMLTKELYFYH
# Summary of the method: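 Read-out is CASP3 mRNA level by TaqMan qRT-PCR in human HepaRG cells after 48 h chemical exposure. Eight half-log concentrations topping at 100 uM were tested in 0.5% DMSO; gain or loss was fitted relative to DMSO.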
# BCL2L11 (gene 10018) = test: LTEA_HepaRG_BCL2L11: Life Technologies and Expression Analysis (LTEA) Assay for Bcl-2 (BCL2L11) gene using HepaRG (AID 2283473)
# Summary of the method: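 Read-out is BCL2L11 transcript level by qRT-PCR, normalized to three housekeeping genes and fitted bidirectionally against 0.5% DMSO vehicle. HepaRG cells received chemicals for 48 h in serum-free induction medium, 100 uM down in half-log dilutions.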
# Sequence of Apoptosis regulator Bcl-2 (Homo sapiens) (P10415 whole entry, looked up): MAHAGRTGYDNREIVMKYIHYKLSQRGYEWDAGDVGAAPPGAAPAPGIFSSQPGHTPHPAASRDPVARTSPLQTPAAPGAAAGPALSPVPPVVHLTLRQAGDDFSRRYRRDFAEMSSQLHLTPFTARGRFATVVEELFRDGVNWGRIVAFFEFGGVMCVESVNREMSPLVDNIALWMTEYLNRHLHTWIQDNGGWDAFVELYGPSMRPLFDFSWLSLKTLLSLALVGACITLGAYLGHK
smiles,measurement,setting,value
S=C(S)NCCNC(=S)S.[Mn+2].[S-]C([S-])=NCCN=C([S-])[S-].[Zn+2],AC50,[1],25 µM (active)
same,outcome,[1],inactive
same,outcome,[2],inactive
same,AC50,[3],2.35 µM (active) and 1.62 µM (active)
same,outcome,[3],inactive
same,AC50,[4],255 nM (active) and 1.08 µM (active) and 270 nM (active)
same,AC50,[5],1.28 µM (active) and 1.55 µM (active)
same,AC50,[6],1.22 µM (active) and 1.49 µM (active) and 1.99 µM (active)
same,AC50,[7],163 nM (active) and 351 nM (active) and 509 nM (active)
same,outcome,[8],inactive
same,AC50,Caspase-3 (Homo sapiens),501 nM (active) and 990 nM (active)
same,outcome,Caspase-3 (Homo sapiens),inactive
Oc1ccc(C(c2ccc(O)cc2)C(Cl)(Cl)Cl)cc1,outcome,[1],inactive
same,outcome,[2],inactive
same,outcome,[3],inactive
same,AC50,[4],75.9 µM (active)
same,outcome,[5],inactive
same,outcome,[7],inactive
same,AC50,[8],84.8 µM (active)
same,AC50,Caspase-3 (Homo sapiens),86.2 µM (active)
C#C[C@]1(O)CC[C@H]2[C@@H]3CCC4=CC(=O)CC[C@@H]4[C@H]3CC[C@@]21CC,outcome,[1],inactive
same,outcome,[2],inactive
same,outcome,[3],inactive
same,outcome,[4],inactive
same,outcome,[5],inactive
same,outcome,[7],inactive
same,outcome,[8],inactive
same,outcome,Caspase-3 (Homo sapiens),inactive
CCN(CC)C(=O)c1cccc(C)c1,outcome,[1],inactive
same,outcome,[2],inactive
same,outcome,[3],inactive
same,outcome,[4],inactive
same,outcome,[5],inactive
same,outcome,BCL2L11 (gene 10018),inactive
same,outcome,[6],inactive
same,outcome,[7],inactive
same,outcome,[8],inactive
same,outcome,Caspase-3 (Homo sapiens),inactive
CC(=O)[C@H]1CC[C@H]2[C@@H]3CCC4=CC(=O)CC[C@]4(C)[C@H]3CC[C@]12C,AC50,[1],30 µM (active)
same,outcome,[2],inactive
same,AC50,[3],27 µM (active)
same,AC50,[4],88.7 µM (active)
same,AC50,[5],24.4 µM (active)
same,AC50,BCL2L11 (gene 10018),12.8 µM (active)
same,AC50,[7],23 µM (active)
same,outcome,[8],inactive
same,outcome,Caspase-3 (Homo sapiens),inactive
CCCN(CCC)c1c([N+](=O)[O-])cc(C(F)(F)F)c(N)c1[N+](=O)[O-],outcome,[1],inactive
same,outcome,[2],inactive
same,outcome,[3],inactive
same,outcome,[4],inactive
same,AC50,[5],34.4 µM (active)
same,AC50,[6],50 µM (active)
same,outcome,[7],inactive
same,outcome,[8],inactive
same,outcome,Caspase-3 (Homo sapiens),inactive
COC(=O)CSc1cc(N=c2sc(=O)n3n2CCCC3)c(F)cc1Cl,outcome,[1],inactive
same,outcome,[2],inactive
same,outcome,[3],inactive
same,outcome,[4],inactive
same,outcome,[5],inactive
same,outcome,[7],inactive
same,outcome,[8],inactive
same,outcome,Caspase-3 (Homo sapiens),inactive
COCCO,outcome,[1],inactive
same,outcome,[2],inactive
same,outcome,[3],inactive
same,outcome,[4],inactive
same,outcome,[5],inactive
same,outcome,[7],inactive
same,outcome,[8],inactive
same,outcome,Caspase-3 (Homo sapiens),inactive
CC(C)(c1ccc(O)cc1)c1ccc(O)cc1,outcome,[1],inactive
same,outcome,[2],inactive
same,outcome,[3],inactive
same,outcome,[4],inactive
same,outcome,[5],inactive
same,outcome,[7],inactive
same,outcome,[8],inactive
same,outcome,Caspase-3 (Homo sapiens),inactive
CCCCOC(=O)C(C)Oc1ccc(Oc2ccc(C(F)(F)F)cn2)cc1 (centres undefined),outcome,[1],inactive
same,outcome,[2],inactive
same,outcome,[3],inactive
same,outcome,[4],inactive
same,outcome,[5],inactive
same,outcome,[7],inactive
same,outcome,[8],inactive
same,outcome,Caspase-3 (Homo sapiens),inactive
c1ccc2[nH]c(-c3cscn3)nc2c1,outcome,[1],inactive
same,outcome,[2],inactive
same,outcome,[3],inactive
same,outcome,[4],inactive
same,outcome,[5],inactive
same,outcome,[7],inactive
same,outcome,[8],inactive
same,outcome,Caspase-3 (Homo sapiens),inactive
C[C@]12CC[C@@H]3c4ccc(O)cc4C[C@@H](CCCCCCCCCS(=O)CCCC(F)(F)C(F)(F)F)[C@H]3[C@@H]1CC[C@@H]2O (some centres undefined),outcome,[1],inactive
same,AC50,[2],0.045 µM (active)
same,outcome,[3],inactive
same,outcome,[4],inactive
same,AC50,[5],33.1 µM (active)
same,AC50,[7],0.0469 µM (active)
same,AC50,[8],0.0682 µM (active)
same,outcome,Caspase-3 (Homo sapiens),inactive
CCNc1nc(N)nc(Cl)n1,outcome,[1],inactive
same,outcome,[2],inactive
same,outcome,[3],inactive
same,outcome,[4],inactive
same,outcome,[5],inactive
same,outcome,[7],inactive
same,outcome,[8],inactive
same,outcome,Caspase-3 (Homo sapiens),inactive
CCCOC(=O)c1ccc(C(=O)OCCC)nc1,outcome,[1],inactive
same,outcome,[2],inactive
same,outcome,[3],inactive
same,outcome,[4],inactive
same,outcome,[5],inactive
same,outcome,[7],inactive
same,outcome,[8],inactive
same,outcome,Caspase-3 (Homo sapiens),inactive
CC(=O)S[C@@H]1CC2=CC(=O)CC[C@]2(C)[C@H]2CC[C@@]3(C)[C@@H](CC[C@@]34CCC(=O)O4)[C@H]12,outcome,[1],inactive
same,outcome,[2],inactive
same,outcome,[3],inactive
same,AC50,[4],50 µM (active)
same,AC50,[5],43.4 µM (active)
same,outcome,[7],inactive
same,outcome,[8],inactive
same,AC50,Caspase-3 (Homo sapiens),50 µM (active)
C=CCOC(Cn1ccnc1)c1ccc(Cl)cc1Cl (centres undefined),AC50,[1],50 µM (active)
same,outcome,[2],inactive
same,AC50,[3],33.9 µM (active)
same,outcome,[4],inactive
same,AC50,[5],25.9 µM (active)
same,AC50,[7],13.7 µM (active)
same,outcome,[8],inactive
same,outcome,Caspase-3 (Homo sapiens),inactive
C#CCOC(=O)[C@@H](C)Oc1ccc(Oc2ncc(Cl)cc2F)cc1,outcome,[1],inactive
same,outcome,[2],inactive
same,outcome,[3],inactive
same,outcome,[4],inactive
same,outcome,[5],inactive
same,outcome,[7],inactive
same,outcome,[8],inactive
same,outcome,Caspase-3 (Homo sapiens),inactive
CCOC(=O)C(C)Oc1ccc(Oc2cnc3cc(Cl)ccc3n2)cc1 (centres undefined),outcome,[1],inactive
same,outcome,[2],inactive
same,outcome,[3],inactive
same,outcome,[4],inactive
same,outcome,[5],inactive
same,outcome,[7],inactive
same,outcome,[8],inactive
same,outcome,Caspase-3 (Homo sapiens),inactive
CCOC(=O)COc1cc(-n2ncc(C(F)(F)F)c(C)c2=O)c(F)cc1Cl,outcome,[1],inactive
same,outcome,[2],inactive
same,outcome,[3],inactive
same,outcome,[4],inactive
same,outcome,[5],inactive
same,outcome,[7],inactive
same,outcome,[8],inactive
same,outcome,Caspase-3 (Homo sapiens),inactive
CCN(Cc1c(F)cccc1Cl)c1c([N+](=O)[O-])cc(C(F)(F)F)cc1[N+](=O)[O-],outcome,[1],inactive
same,outcome,[2],inactive
same,outcome,[3],inactive
same,outcome,[4],inactive
same,AC50,[5],50 µM (active)
same,outcome,[7],inactive
same,outcome,[8],inactive
same,outcome,Caspase-3 (Homo sapiens),inactive
CSC(=O)c1cccc2nnsc12,outcome,[1],inactive
same,outcome,[2],inactive
same,outcome,[3],inactive
same,outcome,[4],inactive
same,outcome,[5],inactive
same,outcome,[7],inactive
same,outcome,[8],inactive
same,outcome,Caspase-3 (Homo sapiens),inactive
CCSC(=O)N(CC(C)C)CC(C)C,outcome,[1],inactive
same,outcome,[2],inactive
same,outcome,[3],inactive
same,outcome,[4],inactive
same,outcome,[5],inactive
same,outcome,[7],inactive
same,outcome,[8],inactive
same,outcome,Caspase-3 (Homo sapiens),inactive
